Data on 29 compounds can be found in publication PMC4336329 (PLoS ONE, 2015).

Out of some 310,000 compounds screened, about 14,000 (4.5%) showed an effect of 50% or more. Effects have a minus sign here. Only a selection was taken, and strong results are over-represented in it overall.
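Also: peak tail current of the secondary pulse compared with the same well before compound.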

This assay deals with human ether-à-go-go-related gene (hERG) potassium channel (human, UniProt Q12809). Briefly: primary screen, population patch clamp on CHO cells stably expressing hERG; higher = less effect of the substance.
human ether-à-go-go-related gene (hERG) potassium channel, sequence (Q12809 whole entry, looked up): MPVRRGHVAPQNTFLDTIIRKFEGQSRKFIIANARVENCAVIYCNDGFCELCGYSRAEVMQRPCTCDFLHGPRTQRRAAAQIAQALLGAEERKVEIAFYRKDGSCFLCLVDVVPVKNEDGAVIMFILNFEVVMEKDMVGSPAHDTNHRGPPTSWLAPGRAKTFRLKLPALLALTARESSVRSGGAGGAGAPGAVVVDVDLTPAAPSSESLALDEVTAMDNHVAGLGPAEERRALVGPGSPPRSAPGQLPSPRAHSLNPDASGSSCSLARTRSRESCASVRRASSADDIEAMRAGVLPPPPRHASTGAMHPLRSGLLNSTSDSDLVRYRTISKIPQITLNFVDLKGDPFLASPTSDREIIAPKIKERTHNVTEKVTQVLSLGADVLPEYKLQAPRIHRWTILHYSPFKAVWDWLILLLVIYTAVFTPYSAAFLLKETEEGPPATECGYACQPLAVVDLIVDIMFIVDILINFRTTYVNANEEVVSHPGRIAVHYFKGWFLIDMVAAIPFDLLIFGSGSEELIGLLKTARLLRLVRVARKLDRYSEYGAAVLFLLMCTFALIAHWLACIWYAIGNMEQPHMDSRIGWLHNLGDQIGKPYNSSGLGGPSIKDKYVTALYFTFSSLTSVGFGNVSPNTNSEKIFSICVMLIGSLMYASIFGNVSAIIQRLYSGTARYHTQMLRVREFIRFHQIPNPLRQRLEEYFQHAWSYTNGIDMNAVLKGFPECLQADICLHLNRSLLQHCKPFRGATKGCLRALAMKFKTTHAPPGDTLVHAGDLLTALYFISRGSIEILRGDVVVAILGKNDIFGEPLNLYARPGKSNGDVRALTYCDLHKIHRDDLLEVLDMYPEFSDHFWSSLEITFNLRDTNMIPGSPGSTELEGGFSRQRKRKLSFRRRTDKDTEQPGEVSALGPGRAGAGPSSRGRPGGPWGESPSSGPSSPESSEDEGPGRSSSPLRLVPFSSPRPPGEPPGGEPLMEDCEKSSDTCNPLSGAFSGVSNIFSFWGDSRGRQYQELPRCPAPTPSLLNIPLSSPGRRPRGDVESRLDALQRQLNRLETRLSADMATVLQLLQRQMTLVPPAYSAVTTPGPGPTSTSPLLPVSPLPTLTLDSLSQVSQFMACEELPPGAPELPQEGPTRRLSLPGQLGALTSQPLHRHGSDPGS
`Cn1nc([N+](=O)[O-])nc1Oc1ccccc1C(=O)N1CCOCC1`: the “hERG current change (%, negative = inhibition) at 10uM” value was found to be 17.4%.
With `CC1=C(C(=O)Nc2cccc(C(=O)NC3CCCCC3C)c2)SCCO1` (centres unmarked), the “hERG current change (%, negative = inhibition) at 10uM” value is reported as -17.8%.
The value for `Cc1ccc(N(CC(O)COCc2ccco2)S(=O)(=O)c2ccc(C)cc2)cc1` (centres unmarked) was -11.1%; that for `COc1cc(OC)c2ccc(=O)oc2c1C(CCN1CCCC1)c1ccc(N(C)C)cc1` (centres unmarked) was -24.1%; that for `Cn1c(=O)c2c(nc(OCc3cccnc3)n2Cc2c(F)cccc2Cl)n(C)c1=O` was 1.03%.
The same measure for `O=C(NN1CC(C(=O)OCc2ccccc2F)CC1=O)c1ccccc1` (centres unmarked): -56.8%.
Consider `Cc1cc(C)c2c(-n3cccc3)c(C(=O)NNS(=O)(=O)c3ccc(Cl)cc3)sc2n1`, for which the “hERG current change (%, negative = inhibition) at 10uM” value was 0.175%.
The value for `O=C(COc1ccc(/C=N/NC(=O)c2cc3ccccc3o2)cc1Cl)Nc1ccccc1` was 6.96%; that for `C=CCn1c(SCc2ccc(C(=O)NCCO)cc2)nc2sc(C)c(C)c2c1=O` was -61.6%; that for `COc1ccccc1NC(=O)C1CCN(S(=O)(=O)c2cccs2)CC1` was -7.13%.
In the case of `O=C(COC(=O)c1ccc(S(=O)(=O)NCc2ccco2)cc1)NC1CCCCC1`, the “hERG current change (%, negative = inhibition) at 10uM” value is on record as -1.72%.
For the compound `CCOC(=O)C1(Cc2ccccc2C(F)(F)F)CCN(CCCn2cccn2)CC1`, the “hERG current change (%, negative = inhibition) at 10uM” value is -82.1%.
In the case of `Cn1cnc([N+](=O)[O-])c1Sc1ccc(Br)cc1`, the “hERG current change (%, negative = inhibition) at 10uM” value is recorded as -20%.
Turning to `O=C(c1cc(-c2ccccc2Cl)nc2ccccc12)N1CCN(c2ccccc2O)CC1`, the “hERG current change (%, negative = inhibition) at 10uM” value is recorded as -22.6%.
Regarding `COc1cc(NC(=S)NC2CC2)c(OC)cc1Cl`, the “hERG current change (%, negative = inhibition) at 10uM” value is recorded as -1.86%.
For the compound `Cc1ccc(Cl)cc1NC(=O)C1CCCN1S(=O)(=O)c1ccc(-c2ccc(=O)[nH]n2)s1` (centres unmarked), the “hERG current change (%, negative = inhibition) at 10uM” value was -65.4%.
The same measure for `Cc1ccc(NC(=S)N/N=C/c2ccc([N+](=O)[O-])s2)cc1`: -3.04%; for `O=C(CNC(=O)c1ccco1)OCc1ccc(Br)cc1`: 2.8%; for `COC(=O)[C@@H](NC(=O)N(C1CCCCC1)C1CCCCC1)C(C)C`: -7.86%.
For `O=C(Cc1ccccc1F)OCN1C(=O)c2ccccc2C1=O`, the “hERG current change (%, negative = inhibition) at 10uM” value is 21.5%.
The value for `COc1ccc(-c2nn(C)c(=O)c3ccccc23)cc1CNC(=O)NC1CCCCC1` was -26.5%; that for `CCOC(=O)COn1c(=O)c(=O)n(OC)c2ccccc21` was 17.8%; that for `COc1ccc(C(=O)N2CCN(c3ccc(C)c(C)c3)CC2)cc1OC` was -6.14%.
`Cn1c(SCC(=O)Nc2ccccc2F)nc2c(c1=O)SCC2`: the “hERG current change (%, negative = inhibition) at 10uM” value is -9.41%.
The value for `CCC(=O)c1cc(F)ccc1OCC(=O)N1CCN(c2ccc(F)cc2)CC1` was -72.1%; that for `CNCc1ccccc1Sc1cccc2ccccc12.O=C(O)/C=C\C(=O)O` was -45.4%; that for `Br.Cn1c(=N)n(CC(=O)c2ccc(Cl)c(Cl)c2)c2ccccc21` was -64.1%.
The same measure for `Cn1nc(C(F)(F)F)c(C#N)c1N1CCN(c2cccc(C(F)(F)F)c2)CC1`: 3.01%; for `Cc1cc(C)cc(NC(=S)N(CCN2CCCCC2)Cc2ccco2)c1`: -74.4%.
